Test results reported in PubChem BioAssay (NCATS).
Results filed as inconclusive are left out. A call without a number means that no potency is given here. The source made the active and inactive calls. The call rests on the fitted dose curve.

Assay: Validation screen for inhibitors of Lassa infection (AID 463096)
Conditions: Lassa virus infection, cell-based; series mostly up to 46.1 µM
Potency means the concentration at half of the fitted maximal effect.

Q: With `CC[N+](CC)(CC)CC(=O)Nc1c(C)cccc1C` as the compound, how does the Potency read?
A: inactive

Q: With `C/C(=C\c1ccc(C(=O)O)cc1)c1ccc2c(c1)C(C)(C)CCC2(C)C` as the compound, how does the Potency read?
A: inactive

Q: Which Potency does the source give for `CN1CCc2ccccc2Cc2[nH]c3ccccc3c2CC1` here?
A: inactive

Q: For `COc1ccccc1N1CCN(CCN2C(=O)CC3(CCCC3)CC2=O)CC1`, which Potency is on record?
A: inactive

Q: With `N=C(N)c1ccc(N)cc1` as the compound, how does the Potency read?
A: inactive

Q: Which Potency does the source give for `O=C(c1cc(O)c(O)c([N+](=O)[O-])c1)c1ccccc1F` here?
A: inactive

Q: Which Potency does the source give for `NCCNS(=O)(=O)c1cccc2c(Cl)cccc12` here?
A: inactive

Q: For `CC(=O)N[C@@H](Cc1c[nH]c2ccccc12)C(=O)OCc1cc(C(F)(F)F)cc(C(F)(F)F)c1`, which Potency is on record?
A: inactive

Q: With `CSC(=N)N` as the compound, how does the Potency read?
A: inactive

Q: With `Cn1c(=O)c2[nH]c(-c3ccc(S(=O)(=O)O)cc3)nc2n(C)c1=O` as the compound, how does the Potency read?
A: inactive

Q: For `O=C(O)[C@@H]1C[C@@H](C(=O)O)N1`, which Potency is on record?
A: inactive

Q: With `c1ccc(-c2ccccn2)nc1` as the compound, how does the Potency read?
A: inactive

Q: Which Potency does the source give for `COc1ccc2c(c1)c(CC(=O)O)c(C)n2C(=O)c1ccccc1` here?
A: inactive

Q: Which Potency does the source give for `COc1cc2c(CCNC(C)=O)c[nH]c2cc1Cl` here?
A: inactive

Q: With `COc1cc2c(CCNC(C)=O)c[nH]c2cc1O` as the compound, how does the Potency read?
A: inactive

Q: Which Potency does the source give for `C[C@H](O)C(=O)C1=Nc2c(nc(N)[nH]c2=O)NC1` here?
A: inactive

Q: With `NC(=O)C(=O)O` as the compound, how does the Potency read?
A: inactive

Q: Which Potency does the source give for `O=C(O)c1ccccc1Nc1cccc(OCc2ccc3ccccc3n2)c1` here?
A: inactive

Q: For `O=c1ccc2c(OCCCCc3ccccc3)c3ccoc3cc2o1`, which Potency is on record?
A: inactive

Q: For `C[C@@H]1C(=O)NC2=Nc3cccc(Cl)c3CN21`, which Potency is on record?
A: inactive

Q: With `O=C(O)C1=CCCNC1` as the compound, how does the Potency read?
A: inactive

Q: With `O=C(O)c1ccccc1Nc1ccccc1` as the compound, how does the Potency read?
A: inactive

Q: For `CNCCNS(=O)(=O)c1cccc2cnccc12`, which Potency is on record?
A: inactive

Q: For `CC(C)NC[C@H](O)c1ccc(O)c(O)c1`, which Potency is on record?
A: inactive

Q: With `NC(N)=NC(N)=Nc1cccc(Cl)c1` as the compound, how does the Potency read?
A: inactive

Q: Which Potency does the source give for `CCCn1c(=O)c2[nH]c(C3CCCC3)nc2n(CCC)c1=O` here?
A: inactive

Q: For `O=C(O)c1cc(=O)c2ccccc2[nH]1`, which Potency is on record?
A: inactive

Q: For `COc1ccc(C(=O)NCc2cccnc2)cc1C(=O)NCc1cccnc1`, which Potency is on record?
A: inactive

Q: Which Potency does the source give for `CC1(C)CCC2=C(O1)c1ccccc1C(=O)C2=O` here?
A: 11.2 µM (active)

Q: For `COc1cc(/C=C(\C#N)C(=O)c2ccc(O)c(O)c2)cc(I)c1O`, which Potency is on record?
A: inactive

Q: With `O=C(O)CC[C@@H](C(=O)O)N1C(=O)c2ccccc2C1=O` as the compound, how does the Potency read?
A: inactive

Q: For `O=c1[nH]c(=O)c2nc3ccccc3nc2[nH]1`, which Potency is on record?
A: inactive

Q: With `CN(C)c1nc(N)c(C(=O)N=C(N)N)nc1Cl` as the compound, how does the Potency read?
A: inactive

Q: With `COCc1nc2c([nH]1)c(=O)n(C)c(=O)n2CC(C)C` as the compound, how does the Potency read?
A: inactive

Q: For `Oc1ccc(Cn2cc[nH]c2=S)cc1`, which Potency is on record?
A: inactive

Q: Which Potency does the source give for `N=c1c[n+](N2CCOCC2)[n-]o1` here?
A: inactive

Q: For `c1ccc2nc(C3=NCCN3)ccc2c1`, which Potency is on record?
A: inactive

Q: With `O=[N+]([O-])c1cccc2cn[nH]c12` as the compound, how does the Potency read?
A: inactive

Q: Which Potency does the source give for `CCCCN1CCC(n2c(=O)[nH]c3ccccc32)CC1` here?
A: inactive

Q: With `NC1(C(=O)O)CC1` as the compound, how does the Potency read?
A: inactive
